# Experimental data from PMC3218832.
# Target: T1, C-Rel subunit;p52 subunit (Homo sapiens;Homo sapiens, UniProt Q04864;Q00653 1-285;4-332)
# T1 sequence 1: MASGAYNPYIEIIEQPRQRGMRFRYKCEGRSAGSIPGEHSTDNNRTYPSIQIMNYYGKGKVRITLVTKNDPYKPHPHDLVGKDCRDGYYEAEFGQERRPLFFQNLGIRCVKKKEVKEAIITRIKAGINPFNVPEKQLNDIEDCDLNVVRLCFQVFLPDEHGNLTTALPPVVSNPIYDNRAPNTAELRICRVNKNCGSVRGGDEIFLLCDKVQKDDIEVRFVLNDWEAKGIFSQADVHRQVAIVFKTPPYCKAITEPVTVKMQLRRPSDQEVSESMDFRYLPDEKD
# T1 sequence 2: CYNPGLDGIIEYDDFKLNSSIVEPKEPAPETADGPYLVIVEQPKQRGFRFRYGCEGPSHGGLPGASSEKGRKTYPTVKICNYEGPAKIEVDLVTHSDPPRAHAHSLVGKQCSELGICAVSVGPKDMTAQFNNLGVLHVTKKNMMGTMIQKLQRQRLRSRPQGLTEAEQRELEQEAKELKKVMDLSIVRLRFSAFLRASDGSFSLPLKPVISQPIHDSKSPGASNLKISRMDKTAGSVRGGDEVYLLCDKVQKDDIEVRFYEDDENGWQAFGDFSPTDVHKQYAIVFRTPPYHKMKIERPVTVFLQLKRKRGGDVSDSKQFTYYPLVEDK
# Experiment: protein binding microarray; high values mean tight binding
# Conditions: dsDNA, one strand shown
row,Sequence,binding signal
1,CAATGTGTCCT,-0.764 z-score
2,CAGTTCTCCCT,0.344 z-score
3,AAGGTACTCCC,0.449 z-score
4,CAAGTTGTCCC,0.251 z-score
5,GGAGGTATCCC,-0.276 z-score
6,AAGGGAATCCC,1.92 z-score
7,CAATGTTCCCT,-0.175 z-score
8,AAATTACTCCC,-0.11 z-score
9,GAATTCGCCCT,-0.36 z-score
10,CAGAGACCCCC,0.174 z-score
11,CGGTGAGCCCC,0.314 z-score
12,CGAGATACCCC,0.344 z-score
13,CAGGGGATCCC,1.42 z-score
14,CGGGAGATCCT,0.0327 z-score
15,GGAAATGTCCC,0.975 z-score
16,GAGAGTATCCC,-0.641 z-score
17,CAAAGGCCCCC,0.0137 z-score
18,AGAGGTTCCCC,1.14 z-score
19,CGAAAAATCCT,-0.29 z-score
20,CGGGTAGTCCC,1.5 z-score

row,Sequence,binding signal
1,GAGAGCCCCCC,0.389 z-score
2,GAAGGCGTCCC,-0.265 z-score
3,CGATAGCTCCT,-1.09 z-score
4,AGAATGTTCCT,-0.63 z-score
5,AGAATCCCCCC,2.21 z-score
6,AGAAACGTCCT,-0.812 z-score
7,GAAGTAATCCT,-0.892 z-score
8,AGGGACGTCCT,0.67 z-score
9,CGAATACCCCT,0.881 z-score
10,CAGAGCACCCT,-0.736 z-score
11,AAAGACTCCCT,0.0126 z-score
12,GAGATATCCCC,0.964 z-score
13,AAAGTGATCCT,-0.986 z-score
14,AAGAGGTTCCT,-0.637 z-score
15,AGGTAATTCCT,0.709 z-score
16,CAGGGATCCCC,1.31 z-score
17,CGGTGTACCCT,-0.317 z-score
18,AAGATGCCCCC,0.633 z-score
19,AAAATAACCCC,1.16 z-score
